Screening data: PubChem, National Center for Advancing Translational Sciences (NCATS)
A selection: hits, their analogues and other compounds. The true share with any hit is near 21%.
D3 ag = D3 dopamine receptor (human) agonism; P35462; max activation, %; AID 652048; D3R DiscoveRx beta-arrestin cells, luminescence, 90 min; actives 0.58% (n = 410,000); in the data active = max activation above about 30%
Target sequence (P35462 whole entry, looked up): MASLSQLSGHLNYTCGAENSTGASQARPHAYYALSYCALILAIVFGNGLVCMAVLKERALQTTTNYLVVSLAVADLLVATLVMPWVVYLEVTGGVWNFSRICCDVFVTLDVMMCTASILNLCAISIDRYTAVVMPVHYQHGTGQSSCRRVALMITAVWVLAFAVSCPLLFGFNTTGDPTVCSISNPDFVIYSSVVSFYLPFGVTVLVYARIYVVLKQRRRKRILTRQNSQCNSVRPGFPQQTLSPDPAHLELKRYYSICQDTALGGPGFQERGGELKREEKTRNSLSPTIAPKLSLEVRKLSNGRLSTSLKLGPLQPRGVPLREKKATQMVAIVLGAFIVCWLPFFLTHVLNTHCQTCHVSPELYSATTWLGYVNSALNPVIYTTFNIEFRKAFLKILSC
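Cells at 1500/well, incubated overnight, then treated with pinned compounds (dopamine as control) for 90 min at 37 degrees C. DiscoveRx reagent added for 30 - 60 minutes at room temperature; luminescence read.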
D3 antag = D3 dopamine receptor (human) antagonism. max response, negative = inhibition, %. D3R cells, DiscoveRx beta-arrestin luminescence, antagonist mode; hits give low values. P35462. actives 2.5% (n = 360,000); in the data active = max response below about -50%; inconclusive = no clear call, values can overlap the other calls
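Cells plated overnight at 1500 cells/well, then exposed to library compounds with dopamine controls for 90 minutes at 37 degrees C. DiscoveRx reagent added for 30–60 minutes at room temperature; luminescence read, quantitative HTS format.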
DT40 TDP1 CPT = DT40-hTDP1 cell growth loss with CPT; chicken DT40 Tdp1-/-;hTDP1 cells + 20 nM CPT, ATP luminescence, 48 h; Potency, µM (doses to about 46.2 µM), most hits filed as inhibitors; actives 12% (n = 420,000); also: nearly all actives have a fitted effect of over 55% in size
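Chicken DT40 Tdp1-/- cells complemented with human TDP1, 400 cells/well, exposed to compounds plus 20 nM camptothecin for at least 48 h at 37 C; viability read as ATP content by CellTiter-Glo luminescence.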
IL1B secr inh = inflammasome signaling inhibition, IL-1 beta readout; THP-1 LPS/ATP IL-1B secretion, AlphaLISA, 16 h; hits give low values; activity change, % at 57.5 µM; actives 4.7% (n = 360,000); in the data active = activity change below about -50%; inconclusive = mostly about -30% to -49%
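Secreted IL-1B measured by AlphaLISA bead assay after 16 h compound exposure of THP-1 cells; compounds (final up to 57.5 uM) added 1 h before LPS (250 ng/mL) and ATP (1.25 mM) stimulation; lower signal means less secretion.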
ClpP mod = qHTS Assay for Activators of ClpP; ATP-dependent Clp protease proteolytic subunit (Bacillus subtilis (strain 168)), P80244; purified B. subtilis ClpP, FRET peptide cleavage, 20 min; Potency, µM (titrated, usually from 57.5 µM); actives 1.9% (n = 340,000); active = well fitted falling curve with a large enough effect; inconclusive = small, poorly fitted or top-dose-only effect; inactive = no such curve, though single readings can be large or run the other way; also: the source files actives as falling curves though it sought activators and does not explain the sign; nearly all actives have a fitted effect of over 65% in size
Target sequence (P80244 whole entry, looked up): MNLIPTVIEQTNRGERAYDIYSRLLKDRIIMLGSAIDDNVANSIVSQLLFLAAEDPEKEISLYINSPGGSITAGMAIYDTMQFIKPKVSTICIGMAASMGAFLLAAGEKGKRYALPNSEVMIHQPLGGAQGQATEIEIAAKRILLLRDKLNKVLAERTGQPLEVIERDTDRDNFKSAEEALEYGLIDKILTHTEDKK
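Purified B. subtilis ClpP, 10 microg/mL final in Tris/HCl pH8 with KCl, BSA, glycerol and Tween-20, cleaved an Abz/nitrotyrosine-quenched decapeptide. Fluorescence (ex 320, em 430) was read at 0 and 20 min at room temperature. Delta was normalized to 5.8 microM ADEP and DMSO/no-enzyme controls.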
DT40 TDP1 no CPT = qHTS for Inhibitors of human tyrosyl-DNA phosphodiesterase 1 (TDP1): qHTS in cells in absence of CPT | actives 15% (n = 420,000) | DT40 Tdp1-/- hTDP1 cells, no CPT, ATP luminescence, 48 h | Potency, µM (series often up to 46.2 µM), hits mostly inhibitors | AID 686978, 2013; also: nearly all actives have a fitted effect of over 55% in size
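Seeded 400 DT40-hTDP1 cells/well (vehicle DMSO, no 20 nM CPT); pinned compounds; ≥48 hr at 37 °C; CellTiter-Glo luminescence as viability measure.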
Numbers stand for hits; - = inactive; ? = inconclusive; . = no result given; ! = a repeat was not active. Unless noted, calls follow the shape of the dose curve; as a rule, active = well fitted inhibition curve with a large enough effect; inconclusive = small, poorly fitted or top-dose-only effect; inactive = flat fitted curve, though single readings scatter.

SMILES	D3 ag	D3 antag	DT40 TDP1 CPT	IL1B secr inh	ClpP mod	DT40 TDP1 no CPT
O=C(O)c1cccc2sc3cc(Cl)ccc3c(=O)c12	-	-	-	-	-	-
COc1cccc2sc(N(CCCN(C)C)C(=O)c3ccc(S(=O)(=O)N4CCCc5ccccc54)cc3)nc12	-	-	?	-50.3	-	?
CC(=O)c1cccc(OCC(=O)Nc2cc(S(=O)(=O)N3CCOCC3)ccc2N2CCCC2)c1	-	-	-	-	-	-
COc1cc(OC)cc(N2C(=O)CSCC2=O)c1	-	-	-	-	-	-
CCC(C)[C@H]1CNCCN1CCC12CC3CC(CC(C3)C1)C2 (some centres undefined)	-	-	26µM	-62	-	12µM
Cc1nnc(SC(C)C(=O)Nc2sc3c(c2C#N)CCCC3)[nH]c1=O (centres undefined)	-	-	-	-	.	-
O=C(Cn1c(=O)n(Cc2ccco2)c(=O)c2ccc(C(=O)NC3CCCC3)cc21)Nc1ccc(F)cc1	-	.	-	.	-	-
CC(C)N1CCC1(C)C(=O)Nc1ccccc1OC(F)F (centres undefined)	-	-	-	-	-	?
CCOC(=O)[C@]12Cc3c(cc(OC)c(OC)c3OC)[C@H]1N(Cc1ccccc1)C(=O)c1cc(OC)ccc12	-	-	?	.	-	13µM
CCOC(=O)c1c(C)[nH]c(C)c1S(=O)(=O)N1CCCC(C(=O)N2CCN(c3ccccc3F)CC2)C1 (centres undefined)	-	.	?	.	-	?
COc1ccc2c(C#N)c3ccccn3c2c1	-	-	?	-	-	23.1µM
Cc1ccc(C)c(CNC(=O)c2cnc3sc(N4CCCC4)nn3c2=O)c1	-	.	16µM	.	-	18µM
O=C(c1[nH]c(C(F)(F)F)nc1-c1ccccc1)N1CCN(c2c(Cl)cncc2Cl)CC1	-	-	?	-	-	?
Cc1ccc(Cl)cc1N1CCN(C(=O)c2ccc(CS(=O)Cc3ccc(Cl)cc3)o2)CC1 (centres undefined)	-	-	13µM	?	-	?
COc1cc(C(=O)Oc2ccccc2OC(=O)c2cc(OC)c(OC)c(OC)c2)cc(OC)c1OC	-	-	-	-	.	-
Cc1cc(-c2csc(Nc3ccccn3)n2)ccc1F	-	-	?	-58	-	21µM
CN1CCN(c2nc3c(c(=O)n(C)c(=O)n3C)n2Cc2ccccc2Cl)CC1	-	-	-	-	-	-
CCOC(=O)c1[nH]c(C)c(CCC(=O)NCc2ccc(N(C)C)cc2)c1C	-	.	-	.	-	-
CC(C)N(CCc1ccncc1)C(=S)Nc1ccc(F)c(Cl)c1	-	-	-	-	.	-
Cc1ncc2c(c1CNC(=O)c1ccccc1F)CCN(C(=O)c1ccc3c(c1)OCCO3)C2	.	.	0.058µM	.	.	0.13µM
COc1ccc(-c2c(C#Cc3ccsc3)c3cc(Br)ccc3n2C)cc1	-	-	?	-	-	21µM
Cc1ccc(NS(=O)(=O)c2ccc(-n3cccn3)cc2)c(Br)c1	-	-	18µM!	-	-	16µM
COc1ccc(CN2CCC(C(=O)c3cccc(Cl)c3)CC2)cc1	-	-	-	-	-	-
O=C(Nc1ccc(S(=O)(=O)Nc2ncccn2)cc1)C(F)(F)F	-	-	-	-	.	-
COC(=O)c1ccc2nc(C3CCCCC3)c(Cc3cccc(Cl)c3)n2c1	-	-	?	-	-	16.4µM
SMILES	D3 ag	D3 antag	DT40 TDP1 CPT	IL1B secr inh	ClpP mod	DT40 TDP1 no CPT
CCOC(=O)N1CCC(NS(=O)(=O)c2cc3c(cc2Cl)NC(=O)CO3)CC1	-	-	18.4µM	-	-	23.1µM
O=C1c2ccccc2CCC12OC2c1ccncc1 (centres undefined)	-	-	-	-	-	2.9µM
COc1ccc(/C=C/c2ccc3ccccc3n2)cc1OC	.	.	?	.	-	13µM
CCc1cc(C(=O)Cc2cnn(-c3ccccc3)c2)c(O)cc1O	-	-	-	-	?	-
CN(C)/N=C/c1ccc(Sc2ccc([N+](=O)[O-])cc2[N+](=O)[O-])o1	-	-	?	-	-	23.1µM
COc1cccc(-c2nc(CS(=O)(=O)CC(=O)N3CCOCC3)c(C)o2)c1	-	-	-	-	-	-
Cc1ccc(C2(c3ccc(C)cc3)CC2C(=O)NCc2cccnc2)cc1 (centres undefined)	-	-	-	-	-	?
Nn1c(SCC(=O)Nc2c(Cl)cccc2Cl)nncc1=O	-	-	-	-	.	-
COc1ccccc1CNC(=O)CSc1nc(=O)[nH]c2c1CCC2	-	.	-	.	-	-
CCc1ccc(S(=O)(=O)c2nnn3c2nc(NCc2ccccc2)c2cc(Cl)ccc23)cc1	-	.	?	.	-	?
NCCCNc1ccc([N+](=O)[O-])cc1C(F)(F)F	-	-	-	-51	.	13µM
Cn1c(Cn2nnc3ccccc32)nnc1SCC(=O)N1c2ccccc2Sc2ccccc21	-	-55	13µM	-	-	16µM
CC(C)(C)n1nnnc1C(c1ccccc1)N1CCN(C(=O)C2CCCO2)CC1 (centres undefined)	-	-	-	-	-	-
CC(C)C[C@H](NC(=O)c1[nH]cnc1C(=O)N[C@@H](Cc1ccccc1)C(=O)OCc1ccccc1)C(=O)OC(C)(C)C	-	?	21µM	-	-	21µM
Cc1ccc2c(=O)cc(C(=O)N(Cc3ccccc3Cl)C3CCS(=O)(=O)C3)oc2c1 (centres undefined)	-	.	-	.	-	?
CC1(C)CC(NC(=O)COc2ccc3c4c(c(=O)oc3c2)CCCC4)CC(C)(C)N1	-	-	-	-	-	-
Cc1ccc(S(=O)(=O)N2C[C@H]3C(=O)C[C@@H](c4ccccc4)N(S(=O)(=O)c4cccc(C)c4)[C@H]3C[C@H]2c2ccccc2)cc1	-	-	-	-	-	?
CCCCN(C)C(=S)Nc1ccc2nc3n(c(=O)c2c1)CCCCC3	-	-	-	-	-	-
COCCOc1nc2c(c(=O)n(C)c(=O)n2C)n1Cc1cccc(OC)c1	-	-	8.2µM	-	-	7.3µM
Cc1cc(C)cc(OCc2ccc(C(=O)Nc3ccccc3F)o2)c1	-	.	-	.	-	?
C[C@H](NC(=O)c1nc[nH]c1C(=O)NC1CCN(C(=O)OC(C)(C)C)CC1)C(=O)OC(C)(C)C	-	-	18µM	-	-	?
Cc1sc(NC(=O)c2ccccc2F)c(CN2CCCCC2)c1C	-	-	21µM	-	-	23µM
CN(C)c1cccc(C(=O)NCC(c2ccco2)N(C)C)c1 (centres undefined)	-	-	-	-	.	-
CC(C)(C)C(=O)Nc1sc(-c2ccccc2)cc1C(=O)O	-	-	?	-78	.	?
CCCCCCCCCCCCCCCC[n+]1ccc(/C=C/c2c(C)[nH]c3ccccc23)cc1	.	.	1µM	.	-	0.4µM
COc1c2c(c(OC)c3ccccc13)[C@]1(OC2)O[C@H](CCO)C[C@H](O)[C@H]1O	-	?	-	?	-	-
Cc1cc(Cl)ccc1OCC(=O)Nc1cccc(-c2nc3ccccc3o2)c1	.	.	?	.	?	13µM
CO[C@@]1(NC(=O)C(C(=O)O)c2ccc(O)cc2)C(=O)N2C(C(=O)O)=C(CSc3nnnn3C)CO[C@@H]21 (some centres undefined)	-	.	-	.	.	-
